Consider 40 compounds from PubChem BioAssay (NCATS).

Records with an inconclusive call do not appear. A call without a number means that no potency is given here. Values without a mark were called inactive. Calls of active or inactive are those of the source. Calls follow the shape of the dose curve; as a rule, active = well fitted cell-killing curve with a large enough effect; inconclusive = small, poorly fitted or top-dose-only effect, or effect the other way; inactive = flat fitted curve, though single readings scatter.
Potency is read from the fitted curve at half-maximal effect.

This assay deals with CAOV3. Put plainly: Primary qHTS to identify gynecologic anti-cancer compounds using libraries of approved drugs and bioactive compounds (AID 1345084). Also: nearly all actives have a fitted effect of over 55% in size. To be noted: Gynecologic cancer cell panel viability, ATPlite luminescence, 48 h; series mostly up to 57.5 µM. An excerpt: National Center for Advancing Translational Sciences [NCATS] Assay Overview: Chemotherapeutic drug responses vary from cancer to cancer and from patient to patient. These variations could be caused by a number of factors including patient genomic background, tumor mutations, tumor heterogeneity, and aspects of drug treatment. Chemotherapeutic drug resistance is also a common issue and can lead to ineffective treatment and patient death. Here we have profiled the cell killing effects of thousands of compounds to characterize the responses in three gynecological cancers, identify cancer-selective compounds, and understand the diversity of responses to these compounds from pan-cancer suppressors to single cell line selective compounds. In this assay, we screened a 7,914 compound drug library that included approved drug and bioactive compounds in six ovarian, three cervical, and […] placental cancer cell lines using the ATPlite assay for cell viability. […] The cervical cancer cell lines included HeLa, Ca Ski, and C-33 A. The placental cancer cell lines included JEG-3. HEK 293T cells were used as the control cell line to determine the selectivity index. ATPlite is a luminescence based assay reliant on the conversion of a luciferase substrate to light in the presence of ATP. As a cytotoxic compound will suppress growth and decrease the number of cells, the concentration of ATP will decrease, and less light signal will be detected in the well.
Assay Protocol Summary: 1,000 cells in 4 uL of media were dispensed into white, solid bottom 1536-well plates using a Multidrop Combi (Thermo Scientific). The Assay plates were incubated for 16 hours at 37 C with 5% CO2 in assay plates, followed by the addition of 23 nL of DMSO or drug dissolved in DMSO. Each compound was assayed in five concentrations (0.092, 0.46, 2.3, 11.5, and 57.5 uM), using the automated Wako 1536 Pin Tool workstation and incubated at 37 C with 5% CO2 48 hours. 4 uL of ATPlite, the ATP monitoring reagent, was then added to the each well of the assay plates using the Multidrop Combi reagent dispenser followed by incubation for 15 minutes at room temperature. The resulting luminescence was measured using the ViewLux plate reader.
On the technique in general: qHTS replaces the single test concentration by a dilution series.
As to `N[C@@H](CSSC[C@H](N)C(=O)O)C(=O)O`, the activity change, negative = cytotoxicity was -5.94% [at 0.462 µM].

On to `COc1cc2[nH]c(=O)[nH]c(=O)c2cc1OC`, for which the Potency result was “inactive”.

With `O=C(CCCN1CCN(c2ccccn2)CC1)c1ccc(F)cc1`, the Potency entry is “inactive”.

`Cc1cc2c(cc1S(N)(=O)=O)S(=O)(=O)CCC2`: the Potency result was “inactive”.

As for `CO/N=C(\C(=O)N[C@@H]1C(=O)N2C(C(=O)O)=C(CSc3nc(=O)c(O)nn3C)CS[C@H]12)c1csc(N)n1`, the Potency entry was “inactive”.

As for `O=C(O)[C@H](O)c1ccccc1`, the Potency result is “inactive”.

Consider `NC(=O)c1ncn([C@@H]2O[C@H](CO)[C@@H](O)[C@H]2O)n1`, for which the Potency entry is “inactive”.

Regarding `Cc1cccc(C)c1NC(=O)CN(CC(=O)O)CC(=O)O`, the Potency result was “inactive”.

Take `O=S(=O)(O)NC1CCCCC1`: the Potency result is “inactive”.

On to `CCOc1nc2cccc(C(=O)O)c2n1Cc1ccc(-c2ccccc2-c2nn[nH]n2)cc1`, for which the Potency entry was “inactive”.

With `CC(O)COc1ccccc1` (stereo not given), the Potency result was “inactive”.

Consider `CC1(C)Oc2ccc(C#N)cc2[C@@H](N2CCCC2=O)[C@@H]1O`, for which the Potency entry was “inactive”.

`CC(C)C(=O)c1c(C(C)C)nn2ccccc12`: the Potency result is “inactive”.

For the compound `N[C@H]1C(O)O[C@H](CO)[C@@H](O)[C@@H]1O` (stereo not given in full), the Potency result was “inactive”.

Turning to `CCn1cc(C(=O)O)c(=O)c2cnc(N3CCNCC3)nc21`, the Potency entry is “inactive”.

With `Nc1ccc(S(=O)(=O)Nc2ccccc2)cc1`, the Potency entry is “inactive”.

On to `CC(C)(C(=O)O)c1ccc(C(O)CCCN2CCC(C(O)(c3ccccc3)c3ccccc3)CC2)cc1` (stereo not given), for which the Potency entry was “inactive”.

Take `CCCCN(CCCC)CC(O)c1cc(Cl)cc2c1-c1ccc(Cl)cc1/C2=C/c1ccc(Cl)cc1` (stereo not given): the Potency entry is “inactive”.

As for `CC(COc1ccccc1)NC(C)C(O)c1ccc(O)cc1` (stereo not given), the Potency result was “inactive”.

On to `CCCCOc1cc(C(=O)OCCN(CC)CC)ccc1N`, for which the Potency entry is “inactive”.

Consider `Nc1cc(=O)[nH]c(N)n1`, for which the Potency entry was “inactive”.

Regarding `CC(C(O)c1ccc(O)cc1)N1CCC(Cc2ccccc2)CC1` (stereo not given), the Potency entry was “inactive”.

Consider `CCN(CC)CCCC(C)Nc1c2ccc(Cl)cc2nc2ccc(OC)cc12` (stereo not given), for which the Potency was 3.98 µM (active).

Turning to `CC(O)CN(CCN(CC(C)O)CC(C)O)CC(C)O` (stereo not given), the Potency result was “inactive”.

Regarding `CCCn1cnc2c1c(=O)n(CCCCC(C)=O)c(=O)n2C`, the Potency entry was “inactive”.

In the case of `CCCCCCCCCCCCOS(=O)(=O)O`, the Potency entry was “inactive”.

Consider `CCN(CC)C(C)CN1c2ccccc2Sc2ccccc21` (stereo not given), for which the Potency result was “inactive”.

In the case of `OCC(O)CN1CCN(c2ccccc2)CC1` (stereo not given), the Potency entry is “inactive”.

As for `Cc1ccc(C(C)C)cc2c(C)ccc1-2`, the Potency entry is “inactive”.

For the compound `O=C(O)CN1C(=O)c2cccc3cccc(c23)C1=O`, the Potency entry was “inactive”.

`CN1CCOC(c2ccccc2)c2ccccc2C1` (stereo not given): the Potency result is “inactive”.

On to `C[C@@H]1CN(c2c(F)c(F)c3c(=O)c(C(=O)O)cn(C4CC4)c3c2F)C[C@H](C)N1`, for which the Potency entry is “inactive”.

`NC(=O)c1ncn([C@@H]2O[C@H](CO)[C@@H](O)[C@H]2O)c1N`: the Potency result was “inactive”.

For `CC/C=C(\C(=O)N[C@@H]1C(=O)N2C(C(=O)OCOC(=O)C(C)(C)C)=C(COC(N)=O)CS[C@H]12)c1csc(N)n1`, the Potency result is “inactive”.

In the case of `COc1ccc(S(=O)(=O)Nc2nnc(CC(C)C)s2)cc1`, the Potency entry was “inactive”.

As to `CCCCN(CCCC)CCCOC(=O)c1ccc(N)cc1`, the Potency result was “inactive”.

As for `NCCNCCNCCN`, the Potency entry is “inactive”.

In the case of `CC1CC(OC(=O)C(O)c2ccccc2)CC(C)(C)N1C` (stereo not given), the Potency entry is “inactive”.

For the compound `O=C1N=C(O)CN1/N=C/c1ccc(-c2ccc([N+](=O)[O-])cc2)o1`, the Potency result is “inactive”.

On to `CN(C)CCC=C1c2ccccc2CCc2ccccc21`, for which the Potency entry was “inactive”.
